Results with a measured potency or affinity are listed apart.
Biological target: Muscarinic acetylcholine receptor M3 (Homo sapiens) (UniProt P20309)
Experiment: human M3 receptor positive allosteric modulation, dose response, selectivity assay for M1 PAM project, cell-based, CHO-K1 hM3, Fluo-4 calcium, ACh EC20 (AID 2428)
Settings: ACh EC20 potentiation; series mostly up to 30 µM; percent of max ACh response: at the top concentration;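 active = compound whose fitted concentration response curve has an R squared above 0.5; inactive = the rest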

Chain of Muscarinic acetylcholine receptor M3 (Homo sapiens) (P20309 whole entry, looked up): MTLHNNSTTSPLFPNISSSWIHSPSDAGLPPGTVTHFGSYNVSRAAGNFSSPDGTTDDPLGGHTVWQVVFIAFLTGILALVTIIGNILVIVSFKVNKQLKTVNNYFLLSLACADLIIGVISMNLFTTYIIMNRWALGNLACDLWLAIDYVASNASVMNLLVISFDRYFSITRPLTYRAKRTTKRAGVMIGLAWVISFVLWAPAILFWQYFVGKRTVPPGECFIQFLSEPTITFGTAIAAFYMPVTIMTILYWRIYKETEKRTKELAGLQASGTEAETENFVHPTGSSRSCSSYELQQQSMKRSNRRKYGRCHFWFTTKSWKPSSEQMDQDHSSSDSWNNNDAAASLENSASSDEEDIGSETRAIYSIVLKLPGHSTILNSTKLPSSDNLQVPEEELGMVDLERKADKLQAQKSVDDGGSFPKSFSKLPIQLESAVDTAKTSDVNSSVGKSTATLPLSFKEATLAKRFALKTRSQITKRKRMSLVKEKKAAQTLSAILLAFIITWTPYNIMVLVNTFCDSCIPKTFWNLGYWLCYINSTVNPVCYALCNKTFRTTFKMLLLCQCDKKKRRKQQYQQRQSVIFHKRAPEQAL

Percent of max ACh response, inactive:
Cc1cc(NC(=O)CS(=O)(=O)c2cn(Cc3cc(Br)ccc3F)c3ccccc23)no1 2.88%, Cc1cc(NC(=O)CS(=O)(=O)c2cn(Cc3cccc(F)c3)c3ccccc23)no1 4.68%, Cc1cc(NC(=O)CS(=O)(=O)c2cn(Cc3ccccc3Cl)c3ccccc23)no1 12.8%, O=C1C(=O)N(Cc2ccc(Oc3ccccc3)cc2)c2ccc(OC(F)(F)F)cc21 29.2%, Cn1cc(-c2cc(F)c(CN3C(=O)C(=O)c4ccccc43)c(F)c2)cn1 15.7%, Cc1cc(NC(=O)CS(=O)(=O)c2cn(Cc3cccc(Cl)c3)c3ccccc23)no1 24%, Cn1cc(-c2ccc(CN3C(=O)C(=O)c4ccccc43)c(F)c2)cn1 18%, Cc1cc(NC(=O)CS(=O)(=O)c2cn(Cc3cccc(-c4ccn(C)n4)c3)c3ccccc23)no1 21.3%

— PubChem BioAssay AID2428 (Vanderbilt High Throughput Screening Facility, 2010)
